In PubChem BioAssay (NCATS):
Records with an inconclusive call do not appear. Unmarked numbers belong to inactive results. Calls of active or inactive are those of the source. Calls come from the whole dose curve; as a rule, active = well fitted inhibition curve with a large enough effect; inconclusive = small, poorly fitted or top-dose-only effect; inactive = flat fitted curve, though single readings scatter.

target: Luciferin 4-monooxygenase (Photinus pyralis) (UniProt P08659); assay: Biochemical firefly luciferase enzyme assay for NPC (AID 624030); note: nearly all actives have a fitted effect of over 70% in size;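 for activity change, negative = inhibition: 0% = DMSO and -100% = full luciferase inhibition by PTC124 control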; details: purified P. pyralis luciferase, luminescence, 5 min; series mostly up to 58.6 µM; activity change, negative = inhibition: at the top concentration
Source text: Charcot-Marie-Tooth-Association [CMTA] National Center for Advancing Translational Sciences [NCATS] Charcot-Marie-Tooth (CMT) disease was first characterized by Jean-Martin Charcot and Pierre Marie in France and, independently, by Howard Henry Tooth in England in 1886. CMT is one of the most common inherited neurological diseases, affecting approximately 1 in 2,500 Americans. […] The most prevalent type of CMT is known as CMT1A and caused by a duplication of the PMP22 gene which leads to over-expression of this protein. PMP22 is a glycosylated intrinsic membrane protein accounting for 2-5% of the myelin protein content, and its over-expression results in demyelination and subsequently axonal loss. A pair of cellular transcription-based assays was developed in the S16 rat Schwann cell lines (Hai, M., et al., 2002) stably transfected with orthogonal reporters - firefly luciferase (Fluc) and beta-lactamase (beta-Lac) - whose expression is driven by an intronic regulatory element of the PMP22 gene (Jones, E.A., et al., 2011) to recapitulate endogenous expression of PMP22. A comprehensive library of approved drugs, the NCGC Pharmaceutical Collection (Huang, R., et al., 2011), was screened in the cross-validating platform of the orthogonal reporter assays to identify drug modulators inhibitory towards PMP22 expression. A set of counter-screens was devised to address non-specific activity of the library. An ATP-dependent CellTiter-Glo assay (developed by Promega Corp) was utilized to control cell viability. In addition, biochemical Fluc enzyme assay was performed to assess direct inhibition of the Fluc enzymatic activity. References Hai, M., Muja, N., DeVries, G.H., Quarles, R.H. and Patel, P.I. Comparative analysis of Schwann cell lines as model systems for myelin gene transcription studies. J Neurosci Res, 2002. 69(4): pp 497-508 Huang, R., Southall, N., Wang, Y., Yasgar A., Shinn P., Jadhav, A. , Nguyen, D.-T. and Austin, C.P., The NCGC pharmaceutical collection: a comprehensive resource of clinically approved drugs enabling repurposing and chemical genomics. Sci Transl Med, 2011. 3(80): p. 80ps16.
Compounds were transferred to the plates in 23nl, and one microliter/well luciferase enzyme-buffer solution (10 nM P. pyralis luciferase and 50 mM Tris Acetate final concentrations) was dispensed yielding a final reaction volume of […]. Luciferase luminescence was measured by a ViewLux plate reader within 5 minutes of enzyme-buffer addition. The % activity was determined by normalizing to the average readings of PTC124 (a positive control) relative to DMSO (0% Activity). The concentration-effect curves were then classified based on curve quality (r2), response magnitude and degree of measured activity.
Potency is the fitted concentration of half-maximal effect.

Sequence of Luciferin 4-monooxygenase (Photinus pyralis) (P08659 whole entry, looked up): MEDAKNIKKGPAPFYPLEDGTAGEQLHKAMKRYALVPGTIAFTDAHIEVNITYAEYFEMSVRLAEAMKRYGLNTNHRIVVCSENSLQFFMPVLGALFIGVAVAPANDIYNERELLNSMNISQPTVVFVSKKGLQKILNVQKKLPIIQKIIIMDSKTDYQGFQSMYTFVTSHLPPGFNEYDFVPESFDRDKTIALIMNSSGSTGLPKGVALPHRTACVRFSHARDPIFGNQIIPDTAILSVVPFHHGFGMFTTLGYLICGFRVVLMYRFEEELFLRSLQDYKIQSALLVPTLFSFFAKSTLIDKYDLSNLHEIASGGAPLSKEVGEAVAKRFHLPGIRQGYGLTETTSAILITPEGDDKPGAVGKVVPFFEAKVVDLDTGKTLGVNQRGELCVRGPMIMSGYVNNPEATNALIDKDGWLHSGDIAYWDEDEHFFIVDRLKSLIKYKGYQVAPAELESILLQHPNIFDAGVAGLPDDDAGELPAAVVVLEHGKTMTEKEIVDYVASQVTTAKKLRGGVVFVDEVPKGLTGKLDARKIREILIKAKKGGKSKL

Structure (SMILES) | activity change, negative = inhibition | Potency
O=C(OC1C[C@H]2CC[C@@H](C1)[N+]21CCCC1)C(O)(c1ccccc1)c1ccccc1 (stereo not given in full) | 0.922% | 
O=C(NCC1CCCCN1)c1cc(OCC(F)(F)F)ccc1OCC(F)(F)F (stereo not given) | -1.26% | 
N[C@@H](Cc1cc(I)c(Oc2cc(I)c(O)c(I)c2)c(I)c1)C(=O)O | -16.7% | 
CC(C)[C@H](N)C(=O)OCCOCn1cnc2c(=O)[nH]c(N)nc21 | 3.02% | 
CC1=C(C(=O)O)N2C(=O)[C@@H](NC(=O)[C@H](N)C3=CCC=CC3)[C@H]2SC1 | -7.88% | 
CN1C(C(=O)Nc2ccccn2)=C(O)c2sccc2S1(=O)=O | -10.4% [at 24.9 µM] | 
CCN(CC)CCOc1ccc(Cc2ccccc2)cc1 | -1.52% | 
COc1cc2c(cc1OC)C1CC(=O)C(CC(C)C)CN1CC2 (stereo not given) | 0.934% | 
O=C(CS(=O)Cc1ccco1)NCC=CCOc1cc(CN2CCCCC2)ccn1 (stereo not given) | 0.59% | 
CC1(C)NC(=O)N(c2ccc([N+](=O)[O-])c(C(F)(F)F)c2)C1=O | -4.26% | 
O=C(O)c1cccc(-c2noc(-c3ccccc3F)n2)c1 |  | 7.2 nM (active)
CC(C)c1nc(CN(C)C(=O)N[C@H](C(=O)N[C@@H](Cc2ccccc2)C[C@H](O)[C@H](Cc2ccccc2)NC(=O)OCc2cncs2)C(C)C)cs1 | -4.39% | 
Cc1cc(C2CCCCC2)n(O)c(=O)c1 | 2.91% [at 24.9 µM] | 
CC1=C(C)C(=O)C(C(CCCCCC(=O)O)c2ccccc2)=C(C)C1=O (stereo not given) | -9.33% | 
CCC1=C(C)CN(C(=O)NCCc2ccc(S(=O)(=O)NC(=O)NC3CCC(C)CC3)cc2)C1=O (stereo not given) | -10.3% | 
Cc1cc(=O)c2c(O)c3c(O)cc(=O)c4c3c3c(cc(O)c1c23)C(C)(C)C=4O | 5.3% | 
N=C(N)c1ccc2cc(OC(=O)c3ccc(N=C(N)N)cc3)ccc2c1 | 7.88% | 
c1cnc2cc3c(cc2n1)C1CNCC3C1 | 1.48% [at 123 µM] | 
CC(C)Oc1ccc2c(=O)c(-c3ccccc3)coc2c1 |  | 2030 nM (active)
Cc1ccc(NC(=O)c2ccc(CN3CCN(C)CC3)cc2)cc1Nc1nccc(-c2cccnc2)n1 |  | 12800 nM (active)

Structure (SMILES) | activity change, negative = inhibition | Potency
CC1Cc2ccccc2N1NC(=O)c1ccc(Cl)c(S(N)(=O)=O)c1 (stereo not given) | -0.914% | 
CC(C)c1ccc2oc3nc(N)c(C(=O)O)cc3c(=O)c2c1 |  | 405 nM (active)
CN(c1nccc(=O)[nH]1)C1CCN(c2nc3ccccc3n2Cc2ccc(F)cc2)CC1 | -0.696% | 
CS(=O)(=O)OCCCCOS(C)(=O)=O | -0.846% | 
O=C(NC(Cc1cc(=O)[nH]c2ccccc12)C(=O)O)c1ccc(Cl)cc1 (stereo not given) | -0.831% | 
CN(C)c1ccc(O)c2c1C[C@H]1C[C@H]3[C@H](N(C)C)C(=O)C(C(N)=O)=C(O)[C@@]3(O)C(=O)C1=C2O | -9.95% | 
C[Se]CCC(N)C(=O)O (stereo not given) | -1.5% | 
CCCCC(CC)COC(=O)C(C#N)=C(c1ccccc1)c1ccccc1 (stereo not given) | -2.58% | 
CC(C)(S)[C@@H](N)C(=O)O | 4.15% | 
Nc1cccc2c1CN(C1CCC(=O)NC1=O)C2=O (stereo not given) | 1.23% | 
CN1CCC(=C2c3ccccc3CCc3sccc32)CC1 | 9.26% | 
CCCCN(CCCC)CCC(O)c1cc2c(Cl)cc(Cl)cc2c2cc(C(F)(F)F)ccc12 (stereo not given) | 8% [at 24.9 µM] | 
COc1c2occc2cc2ccc(=O)oc12 | -10.6% | 
Cc1ncc([N+](=O)[O-])n1CC(C)O (stereo not given) | 1.16% | 
Cc1cccc(C)c1OCC(=O)N[C@@H](Cc1ccccc1)[C@@H](O)C[C@H](Cc1ccccc1)NC(=O)[C@H](C(C)C)N1CCCNC1=O | -0.791% | 
CCN(CCO)CCCC(C)Nc1ccnc2cc(Cl)ccc12 (stereo not given) | 5.54% | 
O=C(O)c1cn(-c2ccc(F)cc2)c2cc(N3CCNCC3)c(F)cc2c1=O | 8.54% | 
CN(C)CCc1c[nH]c2ccc(Cn3cncn3)cc12 | -1.55% | 
C[C@]12CCC(=O)C=C1CC[C@@H]1[C@H]2[C@@H](O)C[C@@]2(C)[C@H]1CC[C@]2(O)C(=O)CO | 2.05% | 
CCc1nc(N)nc(N)c1-c1ccc(Cl)cc1 | 3.33% | 
